HEK cytotox = kills HEK 293 cells | HEK 293 viability, ATP luminescence (CellTiter-Glo), 48-72 h | Potency, µM (highest dose often 115 µM), for inactives: top-dose activity change, negative = cytotoxicity, actives largely listed as inhibitors | 94,000 tested, 6.6% active | AID 1345083; also: nearly all actives have a fitted effect of over 60% in size
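250 HEK 293 cells/well; compound by pintool; incubated 48 or 72 hr at 37 degree Celsius; CellTiter-Glo added, 10 min RT, luminescence imaged.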
Luciferase inh = Photinus pyralis luciferase inhibition; P08659; purified P. pyralis luciferase, luminescence, biochemical; Potency, µM (doses to about 115 µM), actives largely listed as inhibitors; 76,000 tested, 2.5% active; AID 1347043; also: nearly all actives have a fitted effect of over 65% in size
Target sequence (P08659 whole entry, looked up): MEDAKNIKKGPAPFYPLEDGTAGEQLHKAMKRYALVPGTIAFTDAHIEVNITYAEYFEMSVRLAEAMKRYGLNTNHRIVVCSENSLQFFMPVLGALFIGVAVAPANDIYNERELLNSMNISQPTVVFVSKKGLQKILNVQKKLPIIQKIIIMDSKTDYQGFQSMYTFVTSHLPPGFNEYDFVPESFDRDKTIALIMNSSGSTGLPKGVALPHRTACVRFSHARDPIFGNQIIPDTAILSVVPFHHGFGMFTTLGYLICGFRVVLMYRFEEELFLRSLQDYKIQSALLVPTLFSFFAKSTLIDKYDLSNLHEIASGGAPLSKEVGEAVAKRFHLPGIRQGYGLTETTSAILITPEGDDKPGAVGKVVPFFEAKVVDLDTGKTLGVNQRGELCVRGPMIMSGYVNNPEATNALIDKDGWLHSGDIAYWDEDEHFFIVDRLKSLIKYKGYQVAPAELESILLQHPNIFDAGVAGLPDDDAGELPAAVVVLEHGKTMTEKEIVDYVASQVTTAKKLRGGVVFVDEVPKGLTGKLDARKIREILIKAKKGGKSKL
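Purified P. pyralis luciferase (10nM final) in 50mM Tris acetate pH 7.5, 10mM Mg acetate, 0.01% Tween-20, 0.05% BSA with 10uM D-luciferin and 10uM ATP. Compounds titrated qHTS. Luminescence imaged on CCD.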
3T3 cytotox = kills NIH 3T3 cells; Potency, µM (titrated, usually from 96.7 µM), for inactives: at the highest dose activity change, negative = cytotoxicity, usual class: inhibitors; AID 1345082; NIH 3T3 viability, CellTiter-Glo ATP luminescence, 48-72 h; 94,000 tested, 4.3% active; also: nearly all actives have a fitted effect of over 55% in size
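First NIH 3T3 cells are plated at 400 cells/well; next compound is pinned in; then plates incubate 48 or 72 hr at 37 °C; finally CellTiter-Glo is added and luminescence read after 10 min.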
NPR1 antag = antagonists of human natriuretic peptide receptor Npr1; P16066; HEK293 hNpr1 GloSensor cGMP, ANP-stimulated luminescence; Potency, µM (titrated, usually from 46.3 µM), for the others: at the top dose activity change, negative = inhibition, hits mostly inhibitors; 76,000 tested, 1.6% active; AID 1347048; calls by dose curve; also: nearly all actives have a fitted effect of over 60% in size
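Compound pre-incubated 30 min at room temperature on GloSensor-loaded HEK293 cells stably carrying hNpr1 and the pGS-40F cGMP biosensor. Stimulation uses hNppA at 0.1 nM final; luminescence is taken at baseline and 20 min post-agonist.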
Numbers without * were called inactive; ! = not active in a repeat; [ ] = dose if it differs, or a comment. Rows were chosen to be rich in hits. Some 11% of all compounds tested hit in one or more screens of this group. Unless noted, calls follow the shape of the dose curve; as a rule, active = well fitted curve in the direction sought with a large enough effect; inconclusive = small, poorly fitted or top-dose-only effect, or another doubt; inactive = no such curve, though single readings can be large; an effect the other way counts as inactive or inconclusive. % is scaled to controls: 0 for no effect and ±100 for the full control effect; potency is read from the fitted curve at half-maximal effect.

How did O=C(Nc1ccc2c(c1)OCCO2)N1CCCC(Cn2cnc3cccnc32)C1 (centres undefined) do in these assays?
HEK cytotox: 6.3%; Luciferase inh: 28.2µM*; 3T3 cytotox: -0.9%; NPR1 antag: 2.9%

Results for C[S+](=O)([O-])N1CC2(CCCN(Cc3ccccn3)C2)Cc2ccccc21 (centres undefined) ?
HEK cytotox: -11.2%; 3T3 cytotox: 0.3%

How did COCCNC(=O)CCC1CCN(C(=O)c2ccccc2Cl)CC1 do in these assays?
HEK cytotox: -0.6%; Luciferase inh: 31.6µM*; 3T3 cytotox: inactive; NPR1 antag: 4.8%

How did c1ccc(-c2cc3c(ccn3Cc3ccncc3)c(N3CCOCC3)n2)cc1 do in these assays?
HEK cytotox: inconclusive; Luciferase inh: inactive; 3T3 cytotox: inconclusive; NPR1 antag: -7.8%[70.6 µM]

What do the screens show for `COc1ccc(-c2[nH]nc3ncc(-c4ccccc4F)nc23)c(C)c1`?
HEK cytotox: 63.1µM*; Luciferase inh: inactive; 3T3 cytotox: 50.1µM*; NPR1 antag: -13.2%[70.6 µM]

What do the screens show for `O=c1ncn(Cc2ccccc2)c2ccc(-c3ccc(F)cc3F)nc12`?
HEK cytotox: -12.6%[172 µM]; Luciferase inh: inactive; 3T3 cytotox: 89.1µM*; NPR1 antag: -2.0%[70.6 µM]

Results for O=C(NC1CCN(Cc2cccc(-c3cccs3)c2)CC1)c1ccccc1 ?
HEK cytotox: 35.5µM*!; 3T3 cytotox: -31.5%

How did O=C(c1cccc(F)c1)N1CCC2(CC1)CC(N(Cc1ccc(F)cc1)C1CC1)CCO2 (centres undefined) do in these assays?
HEK cytotox: inconclusive; Luciferase inh: inactive; 3T3 cytotox: inconclusive; NPR1 antag: 1.5%

How did Cc1ccc(Nc2ccnc(N3CCC(NC(=O)Cc4cccc(Cl)c4)CC3)n2)cc1 do in these assays?
HEK cytotox: 25.1µM*; 3T3 cytotox: 17.8µM*

What do the screens show for `COc1ccccc1C(=O)NC1CCN(Cc2cccc(-c3cccs3)c2)CC1`?
HEK cytotox: 22.4µM*!; 3T3 cytotox: 31.6µM*!

How did O=S(=O)(c1cccs1)N1CCCCC1c1nc(CCOCC2CC2)no1 (centres undefined) do in these assays?
HEK cytotox: inconclusive; Luciferase inh: inactive; 3T3 cytotox: -37.5%; NPR1 antag: -8.2%

What do the screens show for `CCOC(=O)C1CCN(C(=O)c2ccc3nnc(-c4cccnc4)n3c2)CC1`?
HEK cytotox: -18.1%; 3T3 cytotox: -23.5%

How did COc1ccccc1-c1cccc(CN2CCC(NC(=O)NC3CCCC3)CC2)c1 do in these assays?
HEK cytotox: 39.8µM*; 3T3 cytotox: 28.2µM*

What do the screens show for `CCCCc1nc(Cl)c(CN2CCCC(COc3ccccc3C(=O)NC3CC3)C2)[nH]1` (centres undefined)?
HEK cytotox: inconclusive; Luciferase inh: inactive; 3T3 cytotox: inconclusive; NPR1 antag: -0.9%

How did O=c1cc(N2CCOCC2)oc2c(N3CCOCC3)nccc12 do in these assays?
HEK cytotox: inconclusive; Luciferase inh: inactive; 3T3 cytotox: 39.8µM*; NPR1 antag: 6.3%[70.6 µM]

How did O=C(NCc1ccc(F)cc1)c1cc(-c2ccc(F)cc2)c2nncn2n1 do in these assays?
HEK cytotox: -7.1%; 3T3 cytotox: -19.6%

How did NC(=O)CN1CCCC(c2nc(-c3ccc4nc[nH]c4c3)no2)C1 (centres undefined) do in these assays?
HEK cytotox: inactive; Luciferase inh: inactive; 3T3 cytotox: -20.1%; NPR1 antag: 1.0%

What do the screens show for `O=C(N[C@H]1[C@H](O)[C@H](O)C[C@@H]1c1ccc(C(F)(F)F)nc1)c1nc2ccccc2s1`?
HEK cytotox: -26.9%[172 µM]; Luciferase inh: 44.7µM*; 3T3 cytotox: -21.8%[138 µM]; NPR1 antag: -11.4%[70.6 µM]

What do the screens show for `O=C1NC(=NC2CCCC2)C2(CCN(Cc3ccc(F)cc3)C2)N1c1cccnc1` (centres undefined)?
HEK cytotox: -14.9%; 3T3 cytotox: 22.4µM*

Results for Cc1nc(C)c(C(=O)N2CCC(Oc3ccc(-c4noc(C5CC5)n4)cc3)C2)s1 (centres undefined) ?
HEK cytotox: 20µM*; Luciferase inh: inactive; 3T3 cytotox: inconclusive; NPR1 antag: inconclusive

How did O=C1OC[C@@H]2CCN(Cc3ccc(Cl)cc3)Cc3ccc(F)cc3N12 do in these assays?
HEK cytotox: inconclusive; Luciferase inh: inactive; 3T3 cytotox: inconclusive; NPR1 antag: -1.0%[70.6 µM]

What do the screens show for `COCCNC(=O)C1CCN(C(=O)c2ccc(-c3ccccc3OC)cc2)CC1`?
HEK cytotox: -6.9%; 3T3 cytotox: -14.5%

How did CC(=O)NC1(C)CCN(Cc2ccc(-c3cccc(F)c3)cc2)C1 (centres undefined) do in these assays?
HEK cytotox: inconclusive; Luciferase inh: inactive; 3T3 cytotox: 89.1µM*; NPR1 antag: -14.6%[70.6 µM]

How did CCC(c1cccs1)N1C(=O)[C@H]2CN(S(=O)(=O)c3ccccc3C)C[C@H]2C1=O (some centres undefined) do in these assays?
HEK cytotox: inconclusive; Luciferase inh: inactive; 3T3 cytotox: -26.2%; NPR1 antag: -19.9%

How did Cc1noc(C)c1C(=O)N1CCC([C@H]2[C@@H](Oc3ccccc3)CN2C(C)C)CC1 do in these assays?
HEK cytotox: -11.5%; 3T3 cytotox: -17.4%

How did CN1CCN(c2cc(=O)c3ccnc(-c4ccc(CO)cc4)c3o2)CC1 do in these assays?
HEK cytotox: inactive; Luciferase inh: inactive; 3T3 cytotox: inconclusive; NPR1 antag: 5.1%[70.6 µM]

Results for Cc1ccncc1C(=O)N1CCC(N2CC3(CCCCC3)C2c2ccncc2)CC1 (centres undefined) ?
HEK cytotox: -21.4%; 3T3 cytotox: -17.1%

What do the screens show for `O=C(Cc1ccccc1)N1CCCN(c2cc(-c3ccc(Cl)cc3)[nH]n2)CC1`?
HEK cytotox: 39.8µM*; Luciferase inh: inactive; 3T3 cytotox: inconclusive; NPR1 antag: inconclusive

How did O=C(c1ccsc1)N1CCc2c(nc3cc(-c4ccccc4Cl)[nH]n3c2=O)C1 do in these assays?
HEK cytotox: -11.8%; Luciferase inh: 35.5µM*; 3T3 cytotox: 39.8µM*; NPR1 antag: -12.6%

How did COc1ccc(C2=NOC3(CCN([S+](=O)([O-])c4ccccc4)C3)C2)cc1 (centres undefined) do in these assays?
HEK cytotox: 44.7µM*; Luciferase inh: inconclusive; 3T3 cytotox: inconclusive; NPR1 antag: -14.9%

What do the screens show for `COc1ncc(-c2cc(C(=O)NCc3cccnc3)c3c(c2)N(C)CCO3)cn1`?
HEK cytotox: -11.8%[172 µM]; Luciferase inh: inactive; 3T3 cytotox: 44.7µM*; NPR1 antag: -6.1%[70.6 µM]

Results for COc1ccc(-c2[nH]nc3ncc(-c4ccccc4O)nc23)cc1F ?
HEK cytotox: inconclusive; Luciferase inh: inactive; 3T3 cytotox: inconclusive; NPR1 antag: -2.2%[70.6 µM]

What do the screens show for `COc1ccc(-c2nc(-c3ccccc3)nc3c2CN(C(=O)c2cccc(OC)c2)CC3)cc1`?
HEK cytotox: inconclusive; Luciferase inh: inactive; 3T3 cytotox: inconclusive; NPR1 antag: -2.8%

How did COc1ccc(C2=NOC3(CCCN([S+](=O)([O-])c4cccc(OC)c4)C3)C2)cc1 (centres undefined) do in these assays?
HEK cytotox: inconclusive; 3T3 cytotox: -25.5%

Screening data: PubChem, National Center for Advancing Translational Sciences (NCATS)
